# Reference: PubChem BioAssay AID1159524 (National Center for Advancing Translational Sciences (NCATS), 2015)
# The campaign covered roughly 410,000 compounds. About 5,100 (1.2%) were called active. Roughly 8% stayed inconclusive and do not appear here. The full list was thinned out, with actives kept by preference. A number with no mark means an inactive call. Calls come from the whole dose curve; tested in HEK293T cells.
# Experiment: High Throughput Screening for Foot and Mouth Disease Virus Antivirals; note: read-out not given here; nearly all actives have a fitted effect of over 45% in size
# Details: FMDV antiviral cell-based qHTS; series mostly up to 57.9 µM; activity change, negative = inhibition: at the top concentration
# % is set by controls: 0 for no effect and ±100 for the full control effect; potency is the fitted concentration of half-maximal effect.
SMILES,"activity change, negative = inhibition",Potency
COc1ccc2c(CN3CCN(S(=O)(=O)c4cccs4)CC3)cc(=O)oc2c1,–,39.8 µM (active)
Cc1ccc(S(=O)(=O)c2nc(-c3ccco3)oc2SCC(=O)Nc2ccc(F)cc2)cc1,15.1%,–
COc1ccc(-n2nnc(-c3nsc(NC(=O)c4ccc(C)c(C)c4)n3)c2C)cc1Cl,-19.3%,–
Cc1cccc(N2CCN(C(=O)c3oc(=O)c4ccccc4c3-c3ccccc3)CC2)c1C,-5.53%,–
COc1cccc(Cn2c(=O)cnc3cncnc32)c1,-1.66%,–
COc1ccc(-c2csc3nc(-c4ccccc4F)oc(=O)c23)cc1OC,–,20 µM (active)
OC[C@@H]1CN(C2CCCC2)C[C@H](n2cnc3c(NC4CCC4)ncnc32)O1,-7.88%,–
O=C(O)c1ccc(N/N=C/c2ccc3ncccc3c2)cc1,–,2.82 µM (active)
CCOc1ccc(C)cc1S(=O)(=O)NC1CCCCCC1,67.9%,–
CC1CCN(S(=O)(=O)c2ccc3c(ccn3CCC(=O)NCc3ccc(N(C)C)cc3)c2)CC1,1.71%,–
Cc1ccc2oc(=O)c3cnn(CC(=O)N4CCN(c5cccc(Cl)c5)CC4)c3c2c1,-24.6%,–
O=C(Nc1cc(C(=O)Nc2ccc(S(=O)(=O)O)cc2)cc(C(=O)Nc2ccc(S(=O)(=O)O)cc2)c1)Nc1cc(C(=O)Nc2ccc(S(=O)(=O)O)cc2)cc(C(=O)Nc2ccc(S(=O)(=O)O)cc2)c1,-26.6%,–
CC1Oc2ccccc2N(Cc2cccnc2)C1=O (stereo not given),6.82%,–
Oc1c(C(c2ccc(F)cc2)N2CCN(Cc3ccccc3)CC2)sc2nc(-c3ccco3)nn12 (stereo not given),-0.194%,–
O=C(O)C1CCN(c2ncnc3ccc(-c4ccccc4C(F)(F)F)cc23)CC1,-15.3%,–
COc1ccc(NC(=O)C2=CC(c3ccc(OC)c(OC)c3)=NS(=O)(=O)N2C)cc1,–,31.6 µM (active)
Nc1nc2[nH]c(=O)c(=O)[nH]c2c(=O)[nH]1,7.3%,–
CC(C)CCNC(=O)c1ccc2c(Cl)c3c(nc2c1)CCC3,-24.9%,–
O=C(c1cccc(Cn2cccn2)c1)N1CCOc2c(cc(-c3csc4ccccc34)cc2OC2CCOC2)C1 (stereo not given),-19%,–
COc1ccc2[nH]cc(CCNc3ncnc4ccc(-c5ccc(C(=O)N(C)C)cc5)cc34)c2c1,13.8%,–
CCOC(=O)C(=O)C1C(=O)Nc2ccccc21 (stereo not given),-14.8%,–
Cc1nc2ccn(Cc3cccs3)c(=O)c2cc1C(=O)NCc1ccc(Cl)cc1,8.72%,–

SMILES,"activity change, negative = inhibition",Potency
COc1ccc(NC(=O)Cn2c(=O)n(Cc3ccc(C(=O)NCc4ccccc4Cl)cc3)c(=O)c3ccccc32)cc1,10.6%,–
CC(C)[C@H](CO)Nc1nc(Nc2cc(N)cc(Cl)c2)c2ncn(C(C)C)c2n1,-25.5%,–
CC(N)(C(=O)O)c1ccc(-c2nn[nH]n2)cc1 (stereo not given),-9.72%,–
O=C(Nc1ccc2nc(SCCOc3ccccc3Cl)sc2c1)c1ccco1,-20.6%,–
CCOC(=O)CN(C(=O)COc1nc(C)cc(C)c1C#N)c1ccc(Cl)cc1,-18.7%,–
CC(=O)N1CCC2(CC1)CCN(c1ccncc1)CC2,-9.96%,–
Cc1noc(C)c1-c1cc(NCc2cccnc2)ncn1,5.27%,–
COc1cc(=O)n2c(c1C(=O)N(C)Cc1nccs1)CCN(Cc1ccc(Cl)cc1)CC2,-7.17%,–
c1ccc(CN2CCN(Cc3ccc4c(c3)CN(Cc3c[nH]c5ccccc35)CCO4)CC2)nc1,-12.3%,–
CCc1cc2c(SCC(=O)Nc3ncc(Cl)c(C)c3Cl)ncnc2s1,-10.6%,–
CC(C)=CC1C(C(=O)O)C1(C)C (stereo not given),-6.78%,–
CN1CCC2(CC1)CCN(S(=O)(=O)c1ccccc1)CC2,-4.56%,–
CCCCCc1c(Cc2ccccc2)ncn1CCc1ccccc1OC,–,35.5 µM (active)
COc1ccc(CNC(=O)/C(C#N)=C/c2cccc(OC)c2OC)cc1,–,22.4 µM (active)
COc1cc2nc(NCC(C)c3ccccc3)n3nc(-c4ccccc4)nc3c2cc1OC (stereo not given),-29.4%,–
CCN1CCN(Cc2c(O)ccc3oc(C)c(C(=O)Nc4ccc(C)cc4C)c23)CC1,-16.2%,–
O=C(NCC(c1ccc(Cl)cc1)N1CCOCC1)c1ccccc1F (stereo not given),-11%,–
CC(=O)c1ccc(F)c(-c2cc(C)cc3c2OC(CNC(=O)Cc2c[nH]c4ccccc24)C3)c1 (stereo not given),6.09%,–
N#CC(C#N)=Cc1cc(O)c(O)c([N+](=O)[O-])c1,-7.05%,–
NS(=O)(=O)c1ccc(NC(=O)COc2ccc(S(=O)(=O)NC3CCCCC3)cc2)cc1,–,inactive
NS(=O)(=O)c1ccc(CCNC(=O)c2ccc(Cl)c(S(=O)(=O)N3CCCCCC3)c2)cc1,–,14.1 µM (active)
CC(C)(C)c1ccc(Oc2ccc(N)cc2)cc1,–,2.51 µM (active)

SMILES,"activity change, negative = inhibition",Potency
Fc1ccc2[nH]c3c(N4CCN(Cc5ccc6c(c5)OCO6)CC4)ncnc3c2c1,–,6.31 µM (active)
O=C(Nc1ccccc1Cl)N1CCC(CN2CCCC2)CC1,-5.25%,–
Cn1c(-c2sccc2OCc2cccc(C(F)(F)F)c2)n[nH]c1=S,-19.8%,–
COc1ccc(CCNS(=O)(=O)c2ccc(Cl)s2)cc1OC,-8.08%,–
FC(F)(F)c1ccccc1-c1cc(NCc2ccccc2)ncn1,-9%,–
CCNS(=O)(=O)c1ccc(CCC(=O)N2CCN(c3cc(Cl)ccc3C)CC2)cc1,–,15.8 µM (active)
c1ccc2c(NC3C4CC5CC(C4)CC3C5)nc(N3CCOCC3)nc2c1 (stereo not given),–,25.1 µM (active)
Cc1ccccc1-c1nc(CS(=O)(=O)CC(=O)Nc2cc(Cl)cc(Cl)c2)c(C)o1,-29.4%,–
COc1ccccc1N1CCN(C[C@@H]2CN3C(=O)N(C)c4ccccc4C3=N2)CC1,-13.2%,–
Cc1ccc(C(=O)Nc2cccc(-c3nc(CNC(=O)c4ccccc4-n4cccn4)c(C)o3)c2)s1,3.68%,–
COc1ccc(CNC(=O)c2c[nH]c3c(OC)cc(OC)cc3c2=O)cc1,-2.43%,–
CS(=O)(=O)N1CCC2(CCN(c3ccncc3)CC2)CC1,-17.3%,–
Cc1c(-c2cccc(NC(=O)C(C)(C)C)c2)nc2ncccn12,-13.9%,–
COc1ccc(-n2c(=O)c(C)nc3cnc(N4CCOCC4)nc32)cc1,-8.77%,–
CC(=O)c1ccc(NC(=O)CSc2nc(-c3ccccc3F)nc3c2c(=O)n(C)c(=O)n3C)cc1,-7.87%,–
Cc1ccc2nc(COc3ccc(N(C)S(=O)(=O)c4ccccc4)cc3)cc(=O)n2c1,–,31.6 µM (active)
CCOc1ccccc1C(=O)NCC(c1ccc(N(C)C)cc1)N1CCCC1 (stereo not given),-27.2%,–
COc1ccc(CCNC(=O)CCCCn2c(=O)c3ccccc3n(Cc3ccccc3)c2=O)cc1OC,0%,–
CCN(CC)CCCC(C)Nc1ccnc2cc(Cl)ccc12 (stereo not given),-1.25%,–
CCC(C)(C)NC(=O)CN(C(=O)C(=O)Nc1ccc2c(c1)OCCO2)C(C)(C)CC,–,inactive
COc1ccc(CCNC(=O)C(=O)NCC(c2ccco2)S(=O)(=O)c2cccs2)cc1OC (stereo not given),0%,–
